# Compound activity from PubChem BioAssay.
# In the library only some 19% were active in any assay of this set; here they are far more common.
# DT40 TDP1 CPT – growth inhibition of DT40 Tdp1-/-;hTDP1 cells with camptothecin (screen for TDP1 inhibitors); chicken DT40 Tdp1-/-;hTDP1 cells + 20 nM CPT, ATP luminescence, 48 h; Potency, µM (top dose mostly 46.2 µM), hits mostly inhibitors; 420,000 tested, 12% active; further: nearly all actives have a fitted effect of over 55% in size
#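 Cell growth measured by CellTiter-Glo luminescence after a minimum 48 h, 37 C compound exposure with 20 nM CPT in Tdp1-knockout DT40 cells stably expressing hTDP1, seeded 400/well; qHTS titration format.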
# uPA surface inh – blocks generation of uPA at the cell surface; 330,000 tested, 0.31% active; cell surface uPA generation assay, qHTS; Potency, µM (series often up to 38.3 µM), most hits filed as inhibitors; AID 540303; active means well fitted inhibition curve with a large enough effect; inconclusive means small, poorly fitted or top-dose-only effect; inactive means no such curve, though single readings can be large or run the other way; tested in mouse RAW 264.7 cells; further: nearly all actives have a fitted effect of over 55% in size
# HT1080 IDH1KD tx – toxicity to HT-1080 IDH1 knockdown cells (counter line); 360,000 tested, 2% active; Potency, µM (titrated, usually from 46.1 µM), most hits filed as cytotoxic; HT-1080 IDH1 knockdown viability, ATP luminescence, 48 h
#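 In this qHTS, HT-1080 cells depleted of IDH1 are exposed for 48 h at 37 °C to compound titrations. Toxicity is scored from CellTiter-Glo luminescence, with DMSO as full viability and medium alone as none.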
# IL-1B inflam inh – inflammasome signaling inhibition, IL-1 beta readout | THP-1 LPS/ATP IL-1B secretion, AlphaLISA, 16 h; active compounds read low | activity change, % at 57.5 µM | 360,000 tested, 4.7% active; in the data active means activity change below about -50%; inconclusive means mostly about -30% to -49%
#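 Secreted IL-1B measured by AlphaLISA bead assay after 16 h compound exposure of THP-1 cells; compounds (final up to 57.5 uM) added 1 h before LPS (250 ng/mL) and ATP (1.25 mM) stimulation; lower signal means less secretion.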
# HT1080NT lethal – kills 2HG-producing HT-1080-NT fibrosarcoma cells. AID 686970. HT-1080-NT fibrosarcoma viability, CellTiter-Glo ATP luminescence, 48 h. 360,000 tested, 1.6% active. Potency, µM (highest dose often 46.1 µM), actives largely listed as cytotoxic;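 further: NT is the 2HG producing partner of a matched IDH1 knockdown line; nearly all actives have a fitted effect of over 55% in size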
#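 HT-1080-NT; 750 cells/well; 5% FBS RPMI; 48 h compound, 37 degrees C; CellTiter-Glo luminescence; curve fitting and curve-class assignment.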
# DT40 TDP1 no CPT – qHTS for Inhibitors of human tyrosyl-DNA phosphodiesterase 1 (TDP1): qHTS in cells in absence of CPT | DT40 Tdp1-/- hTDP1 cells, no CPT, ATP luminescence, 48 h | Potency, µM (highest dose often 46.2 µM), most hits filed as inhibitors | 420,000 tested, 15% active; further: nearly all actives have a fitted effect of over 55% in size
#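 Seeded 400 DT40-hTDP1 cells/well (vehicle DMSO, no 20 nM CPT); pinned compounds; ≥48 hr at 37 °C; CellTiter-Glo luminescence as viability measure.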
# A number is an active result; - = inactive; ? = inconclusive; . = no result given; [ ] = remark or other dose. Unless noted, the call rests on the fitted dose curve; in most records, active means well fitted curve in the direction sought with a large enough effect; inconclusive means small, poorly fitted or top-dose-only effect, or another doubt; inactive means no such curve, though single readings can be large; an effect the other way counts as inactive or inconclusive.
SMILES,DT40 TDP1 CPT,uPA surface inh,HT1080 IDH1KD tx,IL-1B inflam inh,HT1080NT lethal,DT40 TDP1 no CPT
Nc1ncnc2c1nc(Cl)n2C1OC(CO)C(O)C1O (stereo not given),0.37µM,.,.,.,.,0.46µM
COCc1ccc(C(=O)N2CCC(CCC(=O)Nc3cccc(C)c3)CC2)s1,-,-,-,-,-,-
COc1ccc(N2CCC(CNC(=S)Nc3ccc(C)cc3C)C2)cc1 (stereo not given),?,?,-,?,-,18µM
CC(=O)Nc1cc(OC(C)=O)c2nonc2c1OC(C)=O,?,?,3.55µM,-,6.31µM,18.4µM
C=CCn1c(NS(=O)(=O)c2ccccc2)c(S(=O)(=O)c2ccc(C)cc2)c2nc3ccccc3nc21,?,-,-,-84.3,-,?
O=C(CSc1nnc(COc2ccccc2Cl)o1)NC(=O)NCc1ccco1,?,-,-,-,-,?
COc1ccc(S(=O)(=O)Nc2c(C)cccc2C)cc1-n1cnnn1,?,-,-,-,-,-
O=C(Nc1cccc(S(=O)(=O)c2cccc(NC(=O)c3ccco3)c2)c1)c1ccco1,?,-,-,-,?,13µM
C=CCN(c1ccccc1)S(=O)(=O)c1cccc(C(=O)NCC2CCCO2)c1 (stereo not given),-,-,-,-,-,-
CN(Cc1ccccc1)C(=O)c1ccc2sc([C@H]3C[C@H](O)[C@@H](CO)O3)nc2c1,-,.,-,-,-,-
CSc1ccc(/C=N/NC(=O)c2cc(O)cc(O)c2)cc1,-,-,-,-,-,-
O=C(CCS(=O)(=O)c1cc(Br)cc2c1N(C(=O)C1CC1)CC2)N1CCN(c2cccc(C(F)(F)F)c2)CC1,16µM,.,.,.,.,18µM
O=C(NCCCc1ccccc1)c1ccc(F)cc1,-,-,-,-,-,-
O=C(O)CSc1nc2ccc(NC(=O)COc3ccc(Cl)cc3)cc2s1,-,.,.,.,.,-
O=C(NCc1ccccc1Cl)C(=O)NCC1OCCCN1S(=O)(=O)c1cccs1 (stereo not given),-,-,-,-,-,-
C[C@@H]1CN([C@@H](C)CO)C(=O)CCCn2nncc2CO[C@@H]1CN(C)C(=O)c1ccccc1,-,.,-,-,-,-
Cc1ccc2oc(C(=O)NCc3ncc(C)[nH]3)c(C)c2c1,5.2µM,-,16µM,-,18µM,?
O=c1ccc(-c2ccccc2)no1,-,-,-,-,-,-
C#Cc1cccc(Nc2nc(NCc3ccccc3)nc3ccsc23)c1,9.2µM,.,?,-,?,10µM
O=C(NCc1cccnc1)C1Cc2c(-c3ccc(Cl)cc3)ccnc2O1 (stereo not given),5.8µM,.,18.4µM,-,5.8µM,8.2µM
CC(C)NC(=O)c1ccccc1NC(=O)c1nsc2ccccc12,-,.,.,.,.,-
CCOc1ccc(N2C=Nc3ccc(OCC)cc3C2)cc1,20.6µM,-,-,-59.5,-,18.4µM
Cc1cccc(N(CC(=O)NCCC2=CCCCC2)S(C)(=O)=O)c1C,16µM,.,-,-,-,?
CCOc1ccc(Nc2nc(C)c(NC(=O)c3ccc(C)cc3)c(Nc3ccc(OCC)cc3)n2)cc1,1.3µM,.,.,.,.,2.59µM
CCC(=O)Nc1cc(-c2nc3ccccc3s2)c(Cl)cc1Cl,-,.,.,.,.,-
SMILES,DT40 TDP1 CPT,uPA surface inh,HT1080 IDH1KD tx,IL-1B inflam inh,HT1080NT lethal,DT40 TDP1 no CPT
COc1cccc(C(=O)NNc2nc(C)cc(C)n2)c1,-,-,-,-,-,-
CC(=O)OC1[C@H](Oc2c(O)c(C)c3c4c2[C@@H](C)CC[C@@H]4[C@@H](C)C[C@@H]3C=C(C)C)OC[C@@H](O)[C@@H]1O (stereo not given in full),-,-,-,-,-,-
CCCCn1c(O)c(N=Nc2ccccc2O)c2ccccc21,23µM,-,-,-,-,?
O=c1c(CCc2ccccc2)nc2cnc(N3CCOCC3)nc2n1C1CC1,?,.,.,.,.,-
COc1ccc(NC(=O)CCn2nc(C)cc2C)cc1,-,-,-[9.24 µM],-,-,-
O=C(c1cc(-c2ccc(Cl)cc2)on1)N1CCOCC1,-,.,-,-,-,-
Cc1ccccc1CN1[C@@H](CC2CCCCC2)COCCS1(=O)=O,?,-,-,-,-,13µM
NC(c1csc(Nc2cc(Oc3ccccc3)ncn2)n1)C1CCCCC1 (stereo not given),?,.,4.61µM,-,?,?
CN(CC(=O)c1c(N)n(C)c(=O)n(C)c1=O)c1ccccc1,?,-,-,-,-,-
Nc1nccc(SCc2ccccc2)n1,-,-,-,?,-,-
CN(C(=O)CSc1nc2ccc(NC(=O)COc3ccc(F)cc3)cc2s1)c1ccccc1,5.8µM,.,.,.,.,4.6µM
CCc1nc2ccccc2c(C(=O)OCC(=O)N(C)Cc2ccccc2)c1C,?,-,-,-,-,?
O=C(Cc1ccc(Cl)cc1)Nc1nc2ccccc2[nH]1,5.2µM,-,-,-,-,2.1µM
CCC(=O)Nc1cccc(-c2nnc(-c3ccccc3)o2)c1,21µM,-,-,?,-,21µM
O=C(Cc1c(Cl)cccc1Cl)Nc1cccc(S(=O)(=O)N2CCOCC2)c1,-,-,-,-,-,-
CCc1cc2c(=O)c(-c3cnn(-c4ccccc4)c3)c(C)oc2c(CN2CCCCC2)c1O,?,.,?,-,?,25.9µM
CC(NC(=O)CCn1nc(-c2ccc(Cl)cc2)ccc1=O)c1ccccc1 (stereo not given),-,-,-,-,-,-
CCCCn1ccnc1C(=O)c1cc(S(=O)(=O)N2CCOCC2)ccc1C,12µM,.,-,-,-,10µM
Cc1ccc(-c2cc(C(=O)N3CCN(c4ccccc4)CC3)c3ccccc3n2)cc1C,?,.,.,.,.,16µM
CCOC(=O)c1ccc(N2C(=O)c3n[nH]c(-c4cccs4)c3C2c2ccc(C(C)C)cc2)cc1 (stereo not given),?,.,.,.,.,16µM
COc1cc(-c2nc(-c3cccc(Cl)c3)c(-c3ccccc3)[nH]2)cc(OC)c1OC,18µM,.,.,.,.,16µM
O=C(CSC1=NCCN1)NC(c1ccccc1)c1ccccc1,?,-,?,-105,?,21µM
